This passage reports Percent Effect results from ChEMBL document CHEMBL3988442, “University of Dundee, Small-Polar-MMV Screening Library” (2021).

The experiment deals with Chromo domain-containing protein 1 (Saccharomyces cerevisiae (strain ATCC 204508 / S288c) (Baker's yeast)) (UniProt P32657). Description: ScCHD-1 Enzyme Inhibition Assay. Type of experiment: functional. Further details: scale not given: in the data most compounds retested in dose-response had high values. The following applies: 30 µM.
Sequence of Chromo domain-containing protein 1 (Saccharomyces cerevisiae (strain ATCC 204508 / S288c) (Baker's yeast)) (P32657 whole entry, the tested form may be a part): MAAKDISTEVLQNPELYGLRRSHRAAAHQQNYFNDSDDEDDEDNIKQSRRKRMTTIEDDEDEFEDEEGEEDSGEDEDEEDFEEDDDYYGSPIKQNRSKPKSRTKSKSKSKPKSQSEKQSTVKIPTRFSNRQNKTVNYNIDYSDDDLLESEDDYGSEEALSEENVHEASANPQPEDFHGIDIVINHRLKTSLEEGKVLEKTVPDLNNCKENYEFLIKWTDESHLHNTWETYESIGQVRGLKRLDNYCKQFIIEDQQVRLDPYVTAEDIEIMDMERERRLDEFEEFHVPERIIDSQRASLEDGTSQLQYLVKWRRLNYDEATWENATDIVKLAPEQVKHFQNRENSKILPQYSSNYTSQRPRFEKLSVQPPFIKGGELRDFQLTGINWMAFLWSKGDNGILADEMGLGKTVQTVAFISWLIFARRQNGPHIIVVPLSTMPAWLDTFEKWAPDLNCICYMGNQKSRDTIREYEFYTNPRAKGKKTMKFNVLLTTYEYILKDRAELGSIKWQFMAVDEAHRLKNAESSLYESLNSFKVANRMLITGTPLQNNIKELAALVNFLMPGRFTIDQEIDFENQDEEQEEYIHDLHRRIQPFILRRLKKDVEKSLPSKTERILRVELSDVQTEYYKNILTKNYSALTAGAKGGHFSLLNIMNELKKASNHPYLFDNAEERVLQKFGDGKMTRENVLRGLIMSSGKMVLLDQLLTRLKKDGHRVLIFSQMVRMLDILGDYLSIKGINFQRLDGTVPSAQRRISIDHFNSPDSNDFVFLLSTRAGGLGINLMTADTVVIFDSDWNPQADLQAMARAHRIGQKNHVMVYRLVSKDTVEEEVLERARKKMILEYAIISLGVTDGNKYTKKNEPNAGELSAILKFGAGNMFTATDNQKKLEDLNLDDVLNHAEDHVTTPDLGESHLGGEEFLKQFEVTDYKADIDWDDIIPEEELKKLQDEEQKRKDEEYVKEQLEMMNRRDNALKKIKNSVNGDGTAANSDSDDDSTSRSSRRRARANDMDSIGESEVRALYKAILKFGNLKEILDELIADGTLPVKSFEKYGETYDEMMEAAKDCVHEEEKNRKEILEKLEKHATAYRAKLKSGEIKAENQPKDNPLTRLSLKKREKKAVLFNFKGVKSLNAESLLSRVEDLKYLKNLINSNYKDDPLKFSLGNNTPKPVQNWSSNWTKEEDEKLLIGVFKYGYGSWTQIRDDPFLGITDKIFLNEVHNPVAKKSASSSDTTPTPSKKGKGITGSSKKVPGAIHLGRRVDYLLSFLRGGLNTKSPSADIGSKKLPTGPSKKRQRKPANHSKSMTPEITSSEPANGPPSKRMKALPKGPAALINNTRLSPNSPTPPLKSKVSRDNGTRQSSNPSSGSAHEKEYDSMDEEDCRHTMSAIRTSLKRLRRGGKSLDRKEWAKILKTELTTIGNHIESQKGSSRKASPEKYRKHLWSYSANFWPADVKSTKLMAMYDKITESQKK
As to `O=C1COC2(CCN(C(=O)c3ccco3)CC2)CN1Cc1ccccn1`, the Percent Effect was -5.91%. In the case of `Cc1ccn(-c2cccc(C(=O)N3CCCC(n4ccnc4C)C3)c2)n1` (stereo not given) it was -1.96%; in that of `Cc1ccoc1-c1nnc(CN2CCn3c(nnc3C3CC3)C2)o1`, -2.12%.

As to `CC(=O)N1CCCC1c1csc(Nc2cnccn2)n1` (stereo not given), the Percent Effect is -25.7%. With `Fc1ccc(-c2nnc(CN3CCn4c(nnc4C4CC4)C3)o2)cc1`, the Percent Effect is -6.37%. In the case of `CC(C)c1cc(NC(=O)CN2CCNC(=O)C2)on1` it was -9.71%; in that of `CN(C)c1ccc(NC(=O)NCc2ccccn2)cn1`, -9.39%; in that of `CNc1snc(C)c1C(=O)N1CCCC(n2nc(C)cc2C)C1` (stereo not given), -14.8%.

`COc1ccc(CN2CCC[C@@H]3CN(C(=O)c4ccco4)C[C@@H]32)cc1`: the Percent Effect came to 0.299%. The result for `O=C(c1cc(Cl)c2c(c1)OCCO2)N1CCCC(n2cncn2)C1` (stereo not given) reads 2.59%; that for `CCC(=O)N1CCC(O)(c2ncc(OC)nc2OC)CC1`, -17.1%; that for `CCCn1ncc2c(C(=O)Nc3n[nH]c(SC)n3)cc(C3CC3)nc21`, -26.6%.

For the compound `Cc1nc(CN(C)C2CCN(CCCOc3ccccc3)C2)no1` (stereo not given), the Percent Effect was -11.3%. With `CCOc1ncccc1NC(=O)NC1CCCN(c2ncccn2)C1` (stereo not given), the Percent Effect was -4.97%. The result for `COC(=O)NCc1cc2n(n1)CCCN(C(C)=O)C2` reads -3.29%; that for `Fc1ccc(CN2CCC(c3n[nH]c4ncccc34)CC2)cc1F`, -26.5%; that for `c1ccc(-c2nc(CN3CCc4c(ncn4C4CC4)C3)cs2)cc1`, -8.68%.

Regarding `Cc1ccc(C(=O)N2CCCC3(CCCC(=O)N3C)C2)cc1F` (stereo not given), the Percent Effect was -9.62%. With `Cc1nn(C)c(N(C)C)c1CNC(C)c1cccc(OC(C)C)c1` (stereo not given), the Percent Effect is -11.9%.

`c1csc(-c2nc(CN3CCn4c(nnc4C4CC4)C3)co2)c1`: the Percent Effect is -5.6%. In the case of `CCCc1n[nH]cc1C(=O)N1CCC(c2nccn2CCOC)CC1`, the Percent Effect turned out to be 20.9%.

Consider `Cc1cc(C)n2cc(CN3CCCC3Cn3nc(C)nc3C)nc2n1` (stereo not given), for which the Percent Effect was -6.76%.

For `CN(C)S(=O)(=O)N1CCCC(c2cccc(Cc3ccccc3)n2)C1` (stereo not given), the Percent Effect is -8.36%.

Regarding `CC(C)NC(=O)CC1COC2(CCN(Cc3cccs3)CC2)C1` (stereo not given), the Percent Effect was -13.3%. The result for `CCc1nc(C2CCCN2C(=O)c2c[nH]c(C)n2)no1` (stereo not given) reads -9.37%; that for `Cc1cc(NC(=O)NCC2CCOC2)no1` (stereo not given), -11.3%; that for `CC(C)(O)CN1CCN(C(=O)c2cccnc2O)CC1`, -0.501%. Turning to `CC1(C)OCC(CNC(=O)c2cnn(-c3ccc(Cl)cc3)c2N)O1` (stereo not given), the Percent Effect is -22.4%. The result for `O=c1c2ccccc2nc2n1C(CSc1ccc(Cl)cc1Cl)CN2` (stereo not given) reads -2.41%. The result for `Cc1ccc(CN2CCCn3c(nc(CN4CCCC4)cc3=O)C2)s1` reads 3.51%. Turning to `CC(C(=O)N1CCCC1)N1CCC(c2nccn2Cc2cscn2)CC1` (stereo not given), the Percent Effect was -3.89%.

Consider `Cn1ccc(C(=O)NCc2cccc(NC(=O)C3CCC3)c2)cc1=O`, for which the Percent Effect is -9.82%. Take `c1cc(-c2nc(CN3CCn4c(nnc4C4CC4)C3)cs2)cs1`: the Percent Effect came to 5.73%. In the case of `Cc1ccc(-c2nc(CN3CCCC(Cn4cncn4)C3)no2)cc1` (stereo not given) it was 9.47%; in that of `c1cc(-c2noc(CN3CCn4c(nnc4C4CC4)C3)n2)co1`, 2.97%; in that of `Cn1cnc2c1CCN(Cc1cccc(C(N)=O)c1)C2`, 4.07%. For the compound `CCn1ccnc1CN(C)CC1CCCN1c1cccnn1` (stereo not given), the Percent Effect is -11.5%. With `CNc1cc(C2CCCN2C(=O)c2ccc3oc(=O)n(C)c3c2)ccn1` (stereo not given), the Percent Effect is -22.1%. The result for `Cc1cccc(N2CCN(C(=O)Nc3cnn(CC(N)=O)c3)CC2)c1` reads -4.54%; that for `CC(C)c1cc(N2CCC(N)CC2)n2nccc2n1`, -1.59%.
